Screening data as filed in PubChem.
FAK inh – blocks human focal adhesion kinase activity; biochemical FAK kinase activity assay; Q05397; inhibition, %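 (tested at 7 µM)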; AID 727; 97,000 compounds, 0.84% hits; in the data active = inhibition above about 19%;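 also: 0% = DMSO and 100% = reference compound high control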
Phagocytosis inh – macrophage phagocytosis inhibition; inhibition, % at 5 µM; AID 1029; J774A.1 macrophage IgG-bead phagocytosis, imaging; 110,000 compounds, 0.07% hits;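 active = inhibition above the mean of the plate negative controls plus 5 SD, cut at about 13% in these data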;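 also: phagocytic index as fraction of beads internalized from green versus red external bead signal; plate controls were DMSO negative control for no effect and cytochalasin-D positive control for full effect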
MRP-1 activ – activates MRP-1. H69AR cells + doxorubicin, viability rescue, CellTiter-Glo. viability increase, % at 10 µM. 140,000 compounds, 0.61% hits. AID 799;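 active = viability gain under doxorubicin at or above a set limit, the compound median plus 3 SD, cut at about 4.7% in these data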;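 also: MRP-1 overexpressing cells given doxorubicin 25 µM after compound pretreatment; 18-22 h compound pretreatment then 72 h with doxorubicin before readout; 0% = doxorubicin-only wells and 100% = vehicle-treated cells without doxorubicin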
MRP resist rev – reverses drug resistance mediated by MRP | H69AR cells + 2 uM doxorubicin, CellTiter-Glo, 72 h | differential viability (reversal), % at 10 µM | 85,000 compounds, 0.04% hits;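 active = viability drop by adding the cancer drug above about 55%, with treated viability meeting a 40% cutoff, limit read from the data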;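 also: viability without doxorubicin minus viability with 2 µM doxorubicin for each compound; larger differential means the compound sensitizes cells more to doxorubicin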
Mac1 fbg enh – CD11b/CD18-fibrinogen binding enhancement; P05107+P11215; K562 CD11b/CD18 adhesion to fibrinogen, ATPlite luminescence; activation, % at 10 µM; 93,000 compounds, 0.07% hits; AID 1499;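 active = 10 µM primary screen giving 50% or more activity, confirmed by 40% or more on retest at that dose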
Target sequence (P05107 whole entry, looked up, other chains not shown): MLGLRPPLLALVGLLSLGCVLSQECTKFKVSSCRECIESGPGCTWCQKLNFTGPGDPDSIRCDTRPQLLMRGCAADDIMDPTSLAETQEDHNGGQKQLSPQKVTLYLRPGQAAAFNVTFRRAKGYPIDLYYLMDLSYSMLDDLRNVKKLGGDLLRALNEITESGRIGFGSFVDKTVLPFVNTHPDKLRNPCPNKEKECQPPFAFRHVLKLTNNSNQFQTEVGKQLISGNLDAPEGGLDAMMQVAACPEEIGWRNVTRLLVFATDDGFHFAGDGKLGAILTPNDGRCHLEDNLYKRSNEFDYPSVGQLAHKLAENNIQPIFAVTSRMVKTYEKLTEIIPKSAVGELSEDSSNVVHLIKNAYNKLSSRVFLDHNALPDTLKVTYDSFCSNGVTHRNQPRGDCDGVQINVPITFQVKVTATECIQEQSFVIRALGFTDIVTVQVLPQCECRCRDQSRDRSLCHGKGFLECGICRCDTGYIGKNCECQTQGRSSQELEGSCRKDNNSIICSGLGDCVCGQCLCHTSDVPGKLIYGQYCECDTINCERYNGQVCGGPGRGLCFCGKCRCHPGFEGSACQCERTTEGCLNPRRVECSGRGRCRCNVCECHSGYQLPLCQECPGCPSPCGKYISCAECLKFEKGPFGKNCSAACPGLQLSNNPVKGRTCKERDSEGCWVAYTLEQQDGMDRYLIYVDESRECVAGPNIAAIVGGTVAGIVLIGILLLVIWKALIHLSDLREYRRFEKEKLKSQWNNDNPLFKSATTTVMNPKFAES
Mac1 fbg inh – CD11b/CD18-fibrinogen binding inhibition; P05107+P11215; K562 CD11b/CD18 adhesion to fibrinogen, ATPlite luminescence; Mn2+ added to activate the integrin; inhibition, % at 10 µM; 93,000 compounds, 0.54% hits; AID 1497;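 active = primary inhibition of 50% or more at 10 µM, then 40% or more on retest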
* = called active by the depositor; · = no result shown. This is a sample that favours compounds with a hit; in the whole collection about 1.5% have one here.

SMILES	FAK inh	Phagocytosis inh	MRP-1 activ	MRP resist rev	Mac1 fbg enh	Mac1 fbg inh
CCOc1cccc(CNn2cnnc2)c1OCc1ccccc1Cl	-2.5	-0.1	-2.5	4.4	-4.4	3.2
CC1CC(C)CN(C(=O)c2ccccc2Nc2ccc(SC(F)F)cc2)C1 (centres undefined)	4.6	·	-3.8	0.4	·	·
COc1cccc(OCCCOc2ccccc2C(C)C)c1	1.4	-2.9	0.2	·	-1.5	-5.0
O=CNC1CCCc2c1[nH]c1ccc(Cl)cc21 (centres undefined)	0.8	-0.2	-3.0	4.2	2.4	-5.3
CCCC1S/C(=N/N=C/c2ccc(OC)cc2)N(Cc2ccc(OC)cc2)C1=O (centres undefined)	-1.9	·	2.8	4.2	·	·
COc1ccc(C2=NN(C(=O)c3cccs3)C(c3ccc(OC)cc3)C2)cc1 (centres undefined)	·	-14.4	7.5*	·	3.4	7.5
Cc1ccccc1OCCCCc1c(C)n[nH]c1C	8.8	-0.1	-0.9	3.9	-6.1	90.3*
O=C(COC(=O)COc1ccccc1[N+](=O)[O-])Nc1ccc(S(=O)(=O)N2CCCCC2)cc1	-2.1	0.7	-0.4	·	-2.1	50.2*
CCn1c(COc2ccc(Cl)cc2)nnc1SCc1nc2ccccc2[nH]1	3.2	-3.1	6.8*	-29.9	-1.8	-5.7
C=CCNC(=O)c1onc(CSc2ccc(F)cc2)c1C(=O)NCCOC	2.6	1.4	-1.4	·	-6.5	59.9*
Cc1ccnc2nc(C(=O)NCCc3ccc(F)cc3)nn12	0.4	-0.2	-1.3	3.0	-2.2	7.5
COC(=O)COc1ccc(S(=O)(=O)NCc2ccncc2)cc1	-0.9	5.4	-1.0	2.7	-4.3	79.8*
COc1ccc(NC(=O)Cn2cc(C(=O)c3ccco3)c3ccccc32)cc1	3.3	0.3	6.7*	11.9	-0.7	-1.7
CCc1nnc(NC(=O)CCC(=O)N2CCN(CCOc3ccc(C)cc3)CC2)s1	0.5	-0.8	5.6*	7.7	-4.2	-3.5
Cc1ccc(OCCSCc2nc3ccccc3[nH]2)cc1	0.3	·	-1.1	·	·	·
O=S(=O)(NCc1ccncc1)c1ccc(Br)s1	·	-1.6	1.2	10.9	-11.4	97.6*
Cc1nn(Cc2ccccc2Cl)c(C)c1C(=O)Nc1nnc(C2CC2)s1	-2.4	-0.8	-0.7	5.6	54.5*	11.6
CCOC(=O)c1nn(-c2ccc3c(c2)OCO3)cc1O	6.3	·	-1.4	0.0	·	·
Cc1ccc(Cl)cc1NC(=O)CC(O)(C(F)(F)F)C(F)(F)F	-0.3	-5.6	-2.6	-2.4	-9.9	98.5*
O=C1NC(=S)N/C1=C\c1cccc([N+](=O)[O-])c1	0.2	0.6	-1.8	4.2	-4.2	-9.3
Cc1ccc(Nc2nc3nonc3[nH]c2=O)cc1C	·	0.0	1.5	-9.7	-11.0	99.5*
CC1CCCCN1c1ncnc2ccccc12 (centres undefined)	3.8	-0.9	-3.4	·	-4.4	69.4*
CC(=O)C(=Nc1ccccc1Cl)NNc1ccc(Cl)cc1	4.3	·	4.4	-3.9	·	·
Cc1ccc(C)c(CN2C(=O)C3CCCN3c3ccc(S(=O)(=O)N4CCOCC4)cc32)c1 (centres undefined)	-2.0	·	-1.1	·	·	·
Cc1ccccc1NC(=O)c1cc(C(=O)c2cc(Cl)ccc2O)cn(-c2ccccc2C)c1=O	·	·	-4.8	·	·	·
SMILES	FAK inh	Phagocytosis inh	MRP-1 activ	MRP resist rev	Mac1 fbg enh	Mac1 fbg inh
Cc1cc(C)c(NC(=O)CSc2nnc(-c3ccncc3)n2Cc2ccco2)c(Cl)c1	-7.6	3.6	-0.5	19.4	-4.5	-5.0
CCN(CC)S(=O)(=O)c1cccc(C(=O)Nc2cc(C)cc(C)c2)c1	3.0	·	-0.6	-7.3	·	·
COc1cc(CCN2C(=O)N[C@@H](c3cccc(C(F)(F)F)c3)C(C(C)=O)=C2C)cc(OC)c1OC	·	·	-2.1	·	·	·
O=C(Nc1nc(-c2ccccc2)cs1)C1c2ccccc2Oc2ccccc21	2.9	0.0	-0.7	·	33.4	-12.4
CCc1c(C)nc(SCC(N)=O)c(C#N)c1C	2.8	0.1	-1.8	5.6	0.2	3.7
COc1ccccc1OCC(=O)Nc1ccc(S(=O)(=O)N2CCCCCC2)cc1	-4.1	-0.4	-0.7	15.8	1.0	21.9
CC(C)(C)n1ncc2c(=O)n(Cc3ccc(Cl)cc3Cl)cnc21	-2.2	·	-1.5	·	5.0	50.1*
CCCC1S/C(=N/N=C/c2ccc(OC)cc2)N(Cc2ccccc2)C1=O (centres undefined)	-1.0	1.1	6.0*	10.4	7.2	19.9
CC(C)CNC(=O)c1cccc(NC(=O)Cc2ccc(Br)cc2)c1	·	-6.9	6.2*	·	·	·
COCCNCC(=O)C12CC3CC(CC(C3)C1)C2	4.7	-1.5	0.6	-1.4	4.5	-0.3
CCC(C)c1ccc(O)c(NC(=O)c2ncn[nH]2)c1 (centres undefined)	1.0	1.2	5.3*	9.7	3.9	-33.1
O=C(Nc1cccnc1)C1CC(c2ccc(Cl)c(Cl)c2)=NO1 (centres undefined)	7.3	-0.4	6.0*	13.4	-1.3	-16.2
NC(=O)c1ncc(C(F)(F)F)cc1Oc1ccc(C(F)(F)F)cc1	-1.4	-1.7	0.0	9.0	-2.3	-7.8
Cc1cc(Br)ccc1SCC(=O)OCC(=O)Nc1ccccc1C#N	·	-4.5	-0.2	·	5.0	12.4
CC1CCCC(C)N1C(=O)c1cc2ncc(CCCl)cn2n1 (centres undefined)	·	-2.3	-1.1	·	·	·
COc1ccc(N2C(S)=C(C#N)C(=O)NC2c2ccco2)cc1 (centres undefined)	·	-5.6	16.1*	·	·	·
O=C(CN1CCCCC1)Nc1ccc(NC(=O)c2ccc(Cl)cc2)cc1Cl	-4.3	·	1.4	·	·	·
CCN(CC(=O)Nc1ccccc1Br)Cc1nc2ccccc2c(=O)[nH]1	-8.9	·	-3.7	-0.5	·	·
CCOc1c(Cl)cc(C(=O)Nc2ccccc2C(=O)O)cc1Cl	-2.3	1.3	-1.5	·	-12.3	88.6*
O=S(=O)(Nc1nnc(-c2ccccc2)s1)c1ccc(Cl)cc1	-6.5	-1.8	-1.1	3.2	-9.5	86.1*
Cc1ccccc1-c1cc(C(=O)Nc2sc(C(=O)OC(C)C)c(C)c2C#N)c2ccccc2n1	-1.6	-1.6	-6.0	·	-5.5	94.7*
Cn1nnnc1SCc1csc(Nc2ccccc2)n1	·	1.3	-0.7	-8.8	0.5	3.4
Cc1sc2nc3c4ccccc4c(NCc4ccco4)nn3c(=O)c2c1C	-5.8	-4.7	-1.3	-16.8	43.9	-3.4
COC(=O)CC1SC(=O)NC1=O (centres undefined)	-2.2	-0.1	7.2*	14.2	-2.6	-42.7
CCOC(=O)N1CCN(c2c(NCCCN3CCCCCC3)c(=O)c2=O)CC1	4.7	0.4	-0.6	4.2	-3.2	-0.7
O=C(CCC1CCCC1)c1c(O)c2ccccc2oc1=O	-1.6	1.0	-3.7	-2.8	-9.1	87.7*
CCCCc1ccc(C2C(C#N)=C(N)SC(N)=C2C#N)s1	0.3	1.1	-1.8	-2.0	-10.8	100.2*
